Results filed as inconclusive are left out. The source made the active and inactive calls. Unless noted, the call rests on the fitted dose curve; in most records, active means well fitted curve in the direction sought with a large enough effect in the repeat runs; inconclusive means weak or mixed curves; inactive means no such curve, though single readings can be large; an effect the other way counts as inactive or inconclusive.
Legend:
[1] = qHTS assay to test for compound auto fluorescence at 460 nm (blue) in HEK293 cell free culture (AID 720681)
How it was run: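 Test compounds were pinned into cell-free culture medium (DMEM with 10% FBS) and fluorescence was read directly at Ex/Em 405/460 nm. Signals were expressed as fluorescence equivalents of triamterene, with DMSO vehicle as control.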

[2] = qHTS assay to test for compound auto fluorescence at 535 nm (green) in HEK293 cell free culture (AID 720682)
How it was run: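 Fluorescein serves as the green reference fluorophore; each compound's intrinsic emission at 535 nm (excitation 485 nm) is reported as an equivalent amount of that dye, measured in serum-containing DMEM without cells.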

[3] = qHTS assay to test for compound auto fluorescence at 590 nm (red) in HEK293 cell free culture (AID 720683)
How it was run: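 Tox21 10K library compounds were pinned into cell-free DMEM with 10% FBS and fluorescence was read at excitation 540 nm. Activity is expressed as Rose Bengal sodium equivalency.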

[4] = qHTS assay to test for compound auto fluorescence at 590 nm (red) in HepG2 cell free culture (AID 720684)
How it was run: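 Readout: intrinsic compound fluorescence at 590 nm emission after 540 nm excitation, scaled to Rose Bengal sodium. Matrix was cell-free MEM with 10% FBS; DMSO vehicle wells served as control.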

[5] = qHTS assay to test for compound auto fluorescence at 460 nm (blue) in HepG2 cell free culture (AID 720685)
How it was run: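 Cell-free plates of MEM plus 10% FBS received 23 nL compound or DMSO vehicle; blue-channel (405/460 nm) intensity scored against triamterene as reference fluorophore.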

[6] = qHTS assay to test for compound auto fluorescence at 535 nm (green) in HepG2 cell free culture (AID 720686)
[7] = qHTS assay to test for compound auto fluorescence at 460 nm (blue) in HepG2 cells (AID 720687)
How it was run: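 Cells (2,000/well in MEM with 10% FBS) attached overnight at 37 C, then were exposed to compound or DMSO for 1 hr at 37 C, 5% CO2. Fluorescence read at Ex/Em 405/460 nm, expressed as triamterene-equivalent signal.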

[8] = qHTS assay to identify small molecule antagonists of the glucocorticoid receptor (GR) signaling pathway - cell viability counter screen (AID 720693); further: nearly all actives have a fitted effect of over 55% in size
[9] = qHTS assay for identifying genotoxic compounds that show differential cytotoxicity against isogenic chicken DT40 cell lines with known DNA damage response pathways - wild type cell line (AID 743012); further: nearly all actives have a fitted effect of over 60% in size; further: potency means the concentration at half of the fitted maximal effect
How it was run: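 CellTiter-Glo luminescence readout of viability in wild type DT40 cells after 40 h compound exposure at 37 C/5% CO2; 300 cells/well; reagent incubated 30 min at room temperature before reading.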

[10] = qHTS assay for identifying genotoxic compounds that show differential cytotoxicity against isogenic chicken DT40 cell lines with known DNA damage response pathways - Rev3 mutant cell line (AID 743014); further: nearly all actives have a fitted effect of over 55% in size; further: potency means the concentration at half of the fitted maximal effect
[11] = qHTS assay for identifying genotoxic compounds that show differential cytotoxicity against isogenic chicken DT40 cell lines with known DNA damage response pathways - Rad54/Ku70 mutant cell line (AID 743015); further: nearly all actives have a fitted effect of over 60% in size; further: potency means the concentration at half of the fitted maximal effect
[12] = molecular target: Androgen receptor (Homo sapiens) (UniProt P10275); assay: qHTS assay to identify small molecule agonists of the androgen receptor (AR) signaling pathway using the MDA cell line (AID 743040; further: nearly all actives have a fitted effect of over 20% in size)
How it was run: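 Agonist activity is measured as luciferase luminescence in human MDA-kb2 cells whose MMTV reporter responds to both AR and GR. Compounds in DMSO incubate 16 h at 37C, 0% CO2, and ONE-Glo is read after 30 min.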

[13] = molecular target: Androgen receptor (Homo sapiens) (UniProt P10275); assay: qHTS assay to identify small molecule antagonists of the androgen receptor (AR) signaling pathway using the MDA cell line (AID 743042; further: nearly all actives have a fitted effect of over 55% in size; further: potency means the concentration at half of the fitted maximal effect)
How it was run: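 MDA-kb2 cells (human breast carcinoma, stably carrying an MMTV-luciferase reporter responsive to AR and GR) were plated at 3,000 cells/well and preincubated 5 hr at 37C, then given compound plus R1881 agonist for 16 h. ONE-Glo luminescence was read.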

[14] = qHTS assay to test for compound auto fluorescence at 535 nm (green) in HEK293 cells (AID 720680)
[15] = molecular target: Glucocorticoid receptor (Homo sapiens) (UniProt P04150); assay: qHTS assay to identify small molecule agonists of the glucocorticoid receptor (GR) signaling pathway (AID 720691; active means well fitted activation curve with a large enough effect in the signal ratio in the repeat runs, not every such curve was filed as active; the % refers to the signal ratio); conditions: GR-bla HeLa, beta-lactamase reporter ratio, 18 h; activation: at 62.4 µM (top of the series)
How it was run: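 HeLa GR-bla reporter line; cells pre-incubated 4 h, compound in DMSO 18 h at 37 C; LiveBLAzer B/G FRET substrate 2 h RT; fluorescence intensity read-out.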

[16] = qHTS assay to identify small molecule antagonists of the androgen receptor (AR) signaling pathway - cell viability counter screen (AID 743033; further: nearly all actives have a fitted effect of over 45% in size)
[17] = qHTS assay to identify small molecule antagonists of the androgen receptor (AR) signaling pathway using the MDA cell line - cell viability counter screen (AID 743041; further: nearly all actives have a fitted effect of over 45% in size)
How it was run: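 qHTS viability read-out; MDA-kb2 AR-luc; R1881-stimulated; 16 h exposure at 37C, 0% CO2; CellTiter-Fluor, 30 min; fluorescence intensity.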

[18] = molecular target: Androgen receptor (Homo sapiens) (UniProt P10275); assay: qHTS assay to identify small molecule antagonists of the androgen receptor (AR) signaling pathway (AID 743035; active means well fitted inhibition curve with a large enough effect in the signal ratio in the repeat runs, not every such curve was filed as active; the % refers to the signal ratio)
How it was run: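 AR-bla HEK293 reporter cells; 4 h settle at 37C/5% CO2; compound + R1881 agonist, 16 h at 37C; LiveBLAzer B/G FRET substrate 2 h RT; fluorescence intensity read. qHTS format.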

[19] = molecular target: Androgen receptor (Homo sapiens) (UniProt P10275); assay: qHTS assay to identify small molecule agonists of the androgen receptor (AR) signaling pathway (AID 743036; active means well fitted activation curve with a large enough effect in the signal ratio in the repeat runs, with a control signal flat, not every such curve was filed as active; the % refers to the signal ratio)
How it was run: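 Fluorescence from a beta-lactamase FRET substrate served as read-out in AR-UAS-bla GripTite HEK293 cells. Cells were treated with DMSO-dissolved compounds for 16 h at 37C, then with LiveBLAzer B/G substrate for 2 h at room temperature.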

Measured: Potency

Sequence of Androgen receptor (Homo sapiens) (P10275 whole entry, looked up): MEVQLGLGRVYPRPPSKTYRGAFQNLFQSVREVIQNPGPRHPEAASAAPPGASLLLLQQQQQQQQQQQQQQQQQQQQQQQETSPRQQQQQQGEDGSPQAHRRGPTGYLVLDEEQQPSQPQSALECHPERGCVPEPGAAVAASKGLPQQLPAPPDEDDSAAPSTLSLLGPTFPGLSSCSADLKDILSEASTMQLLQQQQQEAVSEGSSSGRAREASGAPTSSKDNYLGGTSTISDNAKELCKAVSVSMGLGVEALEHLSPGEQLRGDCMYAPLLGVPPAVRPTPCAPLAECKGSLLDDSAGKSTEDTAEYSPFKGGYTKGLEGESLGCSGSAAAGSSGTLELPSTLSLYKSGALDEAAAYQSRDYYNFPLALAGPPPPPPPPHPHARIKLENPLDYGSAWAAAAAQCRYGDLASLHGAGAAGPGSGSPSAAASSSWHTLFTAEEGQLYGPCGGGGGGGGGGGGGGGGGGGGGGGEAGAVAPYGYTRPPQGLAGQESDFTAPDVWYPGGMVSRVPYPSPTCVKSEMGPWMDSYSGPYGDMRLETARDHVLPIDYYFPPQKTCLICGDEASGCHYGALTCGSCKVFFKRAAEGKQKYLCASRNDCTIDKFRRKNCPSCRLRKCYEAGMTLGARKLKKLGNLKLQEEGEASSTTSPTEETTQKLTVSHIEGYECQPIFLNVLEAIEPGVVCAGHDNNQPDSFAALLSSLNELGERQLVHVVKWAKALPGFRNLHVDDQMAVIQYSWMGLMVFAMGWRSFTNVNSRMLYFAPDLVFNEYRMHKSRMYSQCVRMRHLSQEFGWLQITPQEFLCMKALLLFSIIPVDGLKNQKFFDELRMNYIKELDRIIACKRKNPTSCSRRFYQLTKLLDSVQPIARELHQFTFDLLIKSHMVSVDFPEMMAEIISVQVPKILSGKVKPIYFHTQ
Sequence of Glucocorticoid receptor (Homo sapiens) (P04150 whole entry, looked up): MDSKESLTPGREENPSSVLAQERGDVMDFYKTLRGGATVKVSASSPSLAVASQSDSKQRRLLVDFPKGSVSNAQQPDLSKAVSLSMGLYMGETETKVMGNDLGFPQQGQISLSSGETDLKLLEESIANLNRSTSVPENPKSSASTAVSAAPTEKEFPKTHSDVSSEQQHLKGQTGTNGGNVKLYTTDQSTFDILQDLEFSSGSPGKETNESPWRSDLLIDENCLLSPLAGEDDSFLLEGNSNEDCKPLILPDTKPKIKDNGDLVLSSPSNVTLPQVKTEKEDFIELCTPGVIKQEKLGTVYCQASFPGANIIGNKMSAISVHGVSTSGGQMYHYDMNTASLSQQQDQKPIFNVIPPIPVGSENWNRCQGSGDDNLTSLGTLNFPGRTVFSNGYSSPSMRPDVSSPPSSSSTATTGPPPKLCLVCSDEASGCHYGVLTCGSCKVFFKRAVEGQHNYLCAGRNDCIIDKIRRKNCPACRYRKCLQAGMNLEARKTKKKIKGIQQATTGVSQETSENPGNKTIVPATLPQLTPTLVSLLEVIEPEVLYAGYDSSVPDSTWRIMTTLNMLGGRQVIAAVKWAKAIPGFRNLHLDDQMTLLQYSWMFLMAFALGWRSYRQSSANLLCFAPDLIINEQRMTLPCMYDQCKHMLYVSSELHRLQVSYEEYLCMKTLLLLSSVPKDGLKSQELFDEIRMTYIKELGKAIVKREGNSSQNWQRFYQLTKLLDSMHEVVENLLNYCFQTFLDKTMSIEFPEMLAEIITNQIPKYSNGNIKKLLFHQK

CC1(S(=O)(=O)O)CC(=O)c2ccccc2C1=O (stereo not drawn)
active: [9] 9.44 µM | [10] 11.9 µM | [11] 11.9 µM | [13] 29.8 µM
not listed: [14] | [15] | [16] | [17] | [18] | [19]
inactive: all other assays above

FC(F)(F)C(F)(F)C(F)(F)C(F)(F)C(F)(F)C(F)(F)F
not listed: [3] | [12] | [13] | [18] | [19]
inactive: all other assays above

O=C1c2ccccc2C(=O)C1c1ccc(Cl)cc1
not listed: [3] | [15] | [17] | [18] | [19]
inactive: all other assays above

O=C(O)CCC/C=C\C[C@@H]1[C@@H](/C=C/[C@@H](O)COc2cccc(Cl)c2)[C@H](O)C[C@@H]1O
not listed: [3] | [8] | [15]
inactive: all other assays above

CC#CCC(C)[C@H](O)/C=C/[C@@H]1[C@H]2c3cccc(CCCC(=O)O)c3O[C@H]2C[C@H]1O (stereo partly drawn)
not listed: [3] | [18] | [19]
inactive: all other assays above

Reference: PubChem BioAssay (Tox21)
